According to the supplement of paper PMC8975748:
± gives the standard deviation of the averaged measurements.

Experiments:
[1] = test system: Saccharomyces cerevisiae BY4741 SeMeCo community; assay: mean cell size (pixel area) (pixels); higher = larger cells; conditions: 10 µM; 24 h; SM minimal medium
Procedure, shortened: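 Mean cell pixel area per well was measured in a four-plasmid fluorescent community of Saccharomyces cerevisiae BY4741, where every plasmid complements one auxotrophy and carries a fluorescent marker. Cells from an overnight preculture at OD600 = 1.0 were diluted to OD600 = 0.3 and dispensed at 70 µl into 384-well plates acoustically predosed with drug to a final 10 µM in SM medium. Incubation lasted 24 h, followed by paraformaldehyde fixation, automated confocal imaging and analysis in Harmony. Reported figures are averaged over 3 replicates. Same SeMeCo high-content imaging drug screen: Selleck FDA-approved drugs at 10 µM, 24 h in SM medium, 384-well plates, 3 replicates.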

[2] = test system: Saccharomyces cerevisiae BY4741 SeMeCo community; assay: z-score of prototroph abundance vs DMSO median; higher = larger share of this subpopulation than in DMSO controls; conditions: 10 µM; 24 h; SM minimal medium; subpopulation (auxotrophy): Prototroph
Procedure, shortened: (§1)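 Cells of a Saccharomyces cerevisiae BY4741 community, carrying four plasmids that each restored one auxotrophy and encoded a distinct fluorescent protein, were pre-grown overnight to OD600 1.0 and diluted to 0.3. A 70 µl volume was added to 384-well plates acoustically predosed with library drugs (10 µM final) and grown 24 h in minimal SM medium. After paraformaldehyde fixation, automated confocal microscopy was used, with single-auxotroph fluorescent strains for thresholds and autofluorescence correction. The abundance of each subpopulation was scored as a z-score against the vehicle-well median.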

[3] = test system: Saccharomyces cerevisiae BY4741 SeMeCo community; assay: z-score of subpopulation abundance vs DMSO median, subpopulation auxotrophic for L; higher = larger share of this subpopulation than in DMSO controls; conditions: 10 µM; 24 h; SM minimal medium; subpopulation (auxotrophy): L
Procedure, shortened: as §1

[4] = test system: Saccharomyces cerevisiae BY4741 SeMeCo community; assay: z-score of subpopulation abundance vs DMSO median, subpopulation auxotrophic for H; higher = larger share of this subpopulation than in DMSO controls; conditions: 10 µM; 24 h; SM minimal medium; subpopulation (auxotrophy): H
Procedure, shortened: as §1

[5] = test system: Saccharomyces cerevisiae BY4741 SeMeCo community; assay: z-score of subpopulation abundance vs DMSO median, subpopulation auxotrophic for LU; higher = larger share of this subpopulation than in DMSO controls; conditions: 10 µM; 24 h; SM minimal medium; subpopulation (auxotrophy): LU
Procedure, shortened: as §1

[6] = test system: Saccharomyces cerevisiae BY4741 SeMeCo community; assay: z-score of subpopulation abundance vs DMSO median, subpopulation auxotrophic for LM; higher = larger share of this subpopulation than in DMSO controls; conditions: 10 µM; 24 h; SM minimal medium; subpopulation (auxotrophy): LM
Procedure, shortened: as §1

[7] = test system: Saccharomyces cerevisiae BY4741 SeMeCo community; assay: z-score of subpopulation abundance vs DMSO median, subpopulation auxotrophic for HM; higher = larger share of this subpopulation than in DMSO controls; conditions: 10 µM; 24 h; SM minimal medium; subpopulation (auxotrophy): HM
Procedure, shortened: as §1

[8] = test system: Saccharomyces cerevisiae BY4741 SeMeCo community; assay: z-score of subpopulation abundance vs DMSO median, subpopulation auxotrophic for HU; higher = larger share of this subpopulation than in DMSO controls; conditions: 10 µM; 24 h; SM minimal medium; subpopulation (auxotrophy): HU
Procedure, shortened: as §1

[9] = test system: Saccharomyces cerevisiae BY4741 SeMeCo community; assay: z-score of subpopulation abundance vs DMSO median, subpopulation auxotrophic for UM; higher = larger share of this subpopulation than in DMSO controls; conditions: 10 µM; 24 h; SM minimal medium; subpopulation (auxotrophy): UM
Procedure, shortened: as §1

[10] = test system: Saccharomyces cerevisiae BY4741 SeMeCo community; assay: z-score of subpopulation abundance vs DMSO median, subpopulation auxotrophic for HL; higher = larger share of this subpopulation than in DMSO controls; conditions: 10 µM; 24 h; SM minimal medium; subpopulation (auxotrophy): HL
Procedure, shortened: as §1

[11] = test system: Saccharomyces cerevisiae BY4741 SeMeCo community; assay: z-score of subpopulation abundance vs DMSO median, subpopulation auxotrophic for HLU; higher = larger share of this subpopulation than in DMSO controls; conditions: 10 µM; 24 h; SM minimal medium; subpopulation (auxotrophy): HLU
Procedure, shortened: as §1

[12] = test system: Saccharomyces cerevisiae BY4741 SeMeCo community; assay: z-score of subpopulation abundance vs DMSO median, subpopulation auxotrophic for HUM; higher = larger share of this subpopulation than in DMSO controls; conditions: 10 µM; 24 h; SM minimal medium; subpopulation (auxotrophy): HUM
Procedure, shortened: as §1

[13] = test system: Saccharomyces cerevisiae BY4741 SeMeCo community; assay: z-score of subpopulation abundance vs DMSO median, subpopulation auxotrophic for LUM; higher = larger share of this subpopulation than in DMSO controls; conditions: 10 µM; 24 h; SM minimal medium; subpopulation (auxotrophy): LUM
Procedure, shortened: as §1

[14] = test system: Saccharomyces cerevisiae BY4741 SeMeCo community; assay: z-score of subpopulation abundance vs DMSO median, subpopulation auxotrophic for HLUM; higher = larger share of this subpopulation than in DMSO controls; conditions: 10 µM; 24 h; SM minimal medium; subpopulation (auxotrophy): HLUM
Procedure, shortened: as §1

[15] = test system: Saccharomyces cerevisiae BY4741 SeMeCo community; assay: z-score of subpopulation abundance vs DMSO median, subpopulation auxotrophic for U; higher = larger share of this subpopulation than in DMSO controls; conditions: 10 µM; 24 h; SM minimal medium; subpopulation (auxotrophy): U
Procedure, shortened: as §1

[16] = test system: Saccharomyces cerevisiae BY4741 SeMeCo community; assay: z-score of subpopulation abundance vs DMSO median, subpopulation auxotrophic for HLM; higher = larger share of this subpopulation than in DMSO controls; conditions: 10 µM; 24 h; SM minimal medium; subpopulation (auxotrophy): HLM
Procedure, shortened: as §1

Row | SMILES | mean cell size [1] | z-score of prototroph abundance [2] | z-score of subpopulation abundance [3] | z-score of subpopulation abundance [4] | z-score of subpopulation abundance [5] | z-score of subpopulation abundance [6] | z-score of subpopulation abundance [7] | z-score of subpopulation abundance [8] | z-score of subpopulation abundance [9] | z-score of subpopulation abundance [10] | z-score of subpopulation abundance [11] | z-score of subpopulation abundance [12] | z-score of subpopulation abundance [13] | z-score of subpopulation abundance [14] | z-score of subpopulation abundance [15] | z-score of subpopulation abundance [16]
1 | CC1(C)S[C@@H]2[C@H](NC(=O)[C@H](N)c3ccc(O)cc3)C(=O)N2[C@H]1C(=O)O [Amoxicillin] | 12.6 ± 0.28 | -0.05 | -0.63 | 0.05 | 0.41 | -0.13 | 0.32 | 0.65 | 0.46 | -0.54 | 0.39 | 0.4 | 0.09 | 0.49 |  | 
2 | Cc1ncc([N+](=O)[O-])n1CCO [Metronidazole] |  | 0.23 | 0.11 | 0.44 | -0.37 | 0.12 | -0.42 | -0.14 | -0.62 | -0.42 | 0.18 | 0.09 | -0.37 | 0.08 | -0.5 | -0.7
3 | CC(C)(C)CC(C)(C)c1ccc(OCCOCC[N+](C)(C)Cc2ccccc2)cc1 [Benzethonium Chloride] | 11.7 ± 0.27 | 0.89 | -0.55 | 0.3 | -0.86 | -0.72 | -1.27 | 0.13 |  | -0.38 | -0.61 |  | 0.65 | 0.07 | 0.39 | -0.12
4 | C(=C\c1ccccc1)/CN1CCN(C(c2ccccc2)c2ccccc2)CC1 [Cinnarizine] | 12.21 ± 0.081 |  |  | -0.62 | 1.38 | -0.47 | -0.68 | 1.5 |  |  | 1.32 | 1.64 | 0.8 | 0.66 | 1.39 | -0.32
5 | C#C[C@]1(O)CC[C@H]2[C@@H]3CCc4cc(O)ccc4[C@H]3CC[C@@]21C [Ethinyl Estradiol] |  | 1.23 | -0.55 | 0.36 | -1.41 | -0.77 | 0 | 0.01 | -1.64 |  | -0.36 | -0.88 | -1.48 | -1.02 | -1.01 | -0.72
6 | N#Cc1ccc2[nH]cc(CCCCN3CCN(c4ccc5oc(C(N)=O)cc5c4)CC3)c2c1 [Vilazodone] | 12.2 ± 0.28 | 0.6 | 0.06 | 0 | -0.57 |  | -0.16 | -0.93 | -0.2 | -0.17 | 0.77 | -0.53 | 0.72 | 0.53 | -0.66 | 
7 | COc1ccnc(C[S+]([O-])c2nc3cc(-n4cccc4)ccc3[nH]2)c1C (stereo unspecified) [Ilaprazole] | 12.6 ± 0.45 | -0.51 | 2.44 | 4.64 | 0 |  |  | -0.45 | -1.96 | 3.84 | 0.92 | -1.45 | -0.52 |  | -1.42 | 1.1
